# Laboratory results published in the supplement of paper PMC8728848.
# The sample as a whole holds a higher share of the strongest signals than the screen did.
# B1: Epa1-NP-mutant-D229G (Candida glabrata), Q6VBJ0 (protein)
# chain: MILNPALFLNKCVCIYTTLILLLLTNGGYATSSNDISLASKDPTTFPLGCSPDITTPKKGLSMELYSYDFRKKGSYPCWDAAYLDPNYPRTGYKSHRLLAKVDGVTGNINFYYHATKGCTPQLGHLPASYNYPKPLTMTNFTMLLYGYFRPKVTGFHTFTISADDLLFVNFGAGNAFDCCRRDSSADHFGNYQAYAIWGSKTAKDELTVHLDAGVYYPIRLFYNNREYGGALSFTFKTESNENTVSDFSEYFFSLDDTEEGCPGLISYDSSCASVKTSKIIGIDYHTETPNENLVPITKTIYHLGIPCTGTTTTPLCGSGFYDPLANKCVTINTSSTSSVTKTTSHTTSKEVSFHSSISSQKTLIPKSIPSPYGPIKSQSIPTEMETSSEISSSEYAFSDVISTPSHSPYTKKHSSLNSSSYTSTVIHSLTSYSISQGIFSTSLSEQNITSKSSTDKFSTATSMSNNITQSSIIISQFSTNNENYTTTSMHTSSDKISTETLNNSISTTTSILFSNSSTILKNNTTIISSDKDTHYHPVNPTIVCSTNKTEIICASITQPSISNSNNHWSSSVLKFNSTTVRSTLPSSAGSNETSINVPFSSSTESNTSTSSTSTSNSKMVRSTLPSSAGSNETSISVPFSSSTESNTSTSSTSTSNSKMVRSTLPSSAGSNETSINVPFSSSTESNTSTSSTSTSNSKTVRSTPFSSAGIIMTSLSQRNNKSASSYASSNSKCYNTADSCRKVHSTPSYLLTSSYTSEGVDYDCSLVSTKLKINDTNCVNNKHTTKSCLKTSVTTTIPTLEIKTARKSSSNTIGLHSYPTSSPNKSISSAPIIGYISSFKTIKTASPSYQTSDLTTITTITSLNNPGSTAVENTHESNDKSRKTSSNDISSKHSVIKETKDAVESSNKSHQTNTLKCSSIIIASSSHNSYESLGGTTLTLTLSKVYSPQNNDTLPFLEISEVNPSRTVLPESSKMMQYLTSTEERNKTARNTIATNIVSISTFHFEGEGNAIRMGYTQLLLMLIGIIVMNIGT
# What was measured:
# Assay in all cases: glycan array binding signal (z-score within array); higher = stronger binding
# Conditions in all cases: glycan notation: IUPAC condensed, linker removed; mutation: D229G
# [1] = target: Fuc(a1-2)Gal(b1-3)GlcNAc(b1-2)Man(a1-3)[Fuc(a1-2)Gal(b1-3)GlcNAc(b1-2)Man(a1-6)]Man(b1-4)GlcNAc(b1-4)GlcNAc
# Summary of the method: (§1)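 From the Consortium for Functional Glycomics database, 3228 arrays were curated, keeping only those whose protein sequence was available. Binding is given as a within-array Z-score averaged across arrays sharing a protein sequence and across linkers. Negative Z-scores can be read as non-binding.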
# [2] = target: Fuc(a1-2)Gal(b1-3)GlcNAc(b1-3)GalNAc
# Summary of the method: as §1
# [3] = target: Fuc(a1-2)Gal(b1-3)GlcNAc(b1-3)[Gal(b1-4)GlcNAc(b1-6)]Gal(b1-4)Glc
# Summary of the method: as §1
# Fuc(a1-2)Gal(b1-4)GlcNAc = target: Fuc(a1-2)Gal(b1-4)GlcNAc
# Summary of the method: as §1
# [4] = target: Fuc(a1-2)Gal(b1-4)GlcNAc(b1-3)Gal(b1-4)GlcNAc(b1-3)Gal(b1-4)GlcNAc
# Summary of the method: as §1
# [5] = target: Fuc(a1-2)Gal(b1-4)[Fuc(a1-3)]GlcNAc(b1-3)Gal(b1-4)[Fuc(a1-3)]GlcNAc
# Summary of the method: as §1
# [6] = target: Fuc(a1-2)Gal3S(b1-4)GlcNAc
# Summary of the method: as §1
# Fuc(a1-2)Gal6S(b1-4)Glc = target: Fuc(a1-2)Gal6S(b1-4)Glc
# Summary of the method: as §1
# [7] = target: Fuc(a1-2)[Gal(a1-3)]Gal(b1-3)GlcNAc(b1-2)Man(a1-3)[Fuc(a1-2)[Gal(a1-3)]Gal(b1-3)GlcNAc(b1-2)Man(a1-6)]Man(b1-4)GlcNAc(b1-4)GlcNAc
# Summary of the method: as §1
# [8] = target: Fuc(a1-2)[Gal(a1-3)]Gal(b1-3)GlcNAc(b1-6)GalNAc
# Summary of the method: as §1
# [9] = target: Fuc(a1-2)[Gal(a1-3)]Gal(b1-4)GlcNAc(b1-2)Man(a1-3)[Fuc(a1-2)[Gal(a1-3)]Gal(b1-4)GlcNAc(b1-2)Man(a1-6)]Man(b1-4)GlcNAc(b1-4)GlcNAc
# Summary of the method: as §1
# [10] = target: Fuc(a1-2)[Gal(a1-3)]Gal(b1-4)GlcNAc(b1-6)GalNAc
# Summary of the method: as §1
# [11] = target: Fuc(a1-2)[Gal(a1-3)]Gal(b1-4)[Fuc(a1-3)]GlcNAc(b1-3)GalNAc
# Summary of the method: as §1
# [12] = target: Fuc(a1-2)[GalNAc(a1-3)]Gal(b1-4)GlcNAc(b1-2)Man
# Summary of the method: as §1
# [13] = target: Fuc(a1-2)[GalNAc(a1-3)]Gal(b1-4)GlcNAc(b1-3)[Fuc(a1-2)[GalNAc(a1-3)]Gal(b1-4)GlcNAc(b1-6)]GalNAc
# Summary of the method: as §1
# [14] = target: Fuc(a1-2)[GalNAc(a1-3)]Gal(b1-4)[Fuc(a1-3)]GlcNAc(b1-3)GalNAc
# Summary of the method: as §1
# [15] = target: Fuc(a1-3)[Gal(b1-4)]GlcNAc(b1-3)Gal(b1-4)[Fuc(a1-3)]GlcNAc(b1-3)Gal(b1-4)[Fuc(a1-3)]GlcNAc
# Summary of the method: as §1
# [16] = target: Fuc(a1-3)[Gal3S(b1-4)]GlcNAc6S
# Summary of the method: as §1
# Gal(a1-3)Gal(b1-3)GlcNAc = target: Gal(a1-3)Gal(b1-3)GlcNAc
# Summary of the method: as §1
# [17] = target: Gal(a1-3)Gal(b1-3)GlcNAc(b1-2)Man(a1-3)[Gal(a1-3)Gal(b1-3)GlcNAc(b1-2)Man(a1-6)]Man(b1-4)GlcNAc(b1-4)GlcNAc
# Summary of the method: as §1
# Gal(b1-2)Gal = target: Gal(b1-2)Gal
# Summary of the method: as §1
# Gal(b1-3)Gal = target: Gal(b1-3)Gal
# Summary of the method: as §1
# [18] = target: Gal(b1-3)GlcNAc(b1-3)Gal(b1-4)GlcNAc(b1-3)Gal(b1-4)GlcNAc(b1-2)[Gal(b1-3)GlcNAc(b1-3)Gal(b1-4)GlcNAc(b1-3)Gal(b1-4)GlcNAc(b1-6)]Man(a1-6)[Gal(b1-3)GlcNAc(b1-3)Gal(b1-4)GlcNAc(b1-3)Gal(b1-4)GlcNAc(b1-2)Man(a1-3)]Man(b1-4)GlcNAc(b1-4)[Fuc(a1-6)]GlcNAc
# Summary of the method: as §1
# Gal(b1-3)GlcNAc6S = target: Gal(b1-3)GlcNAc6S
# Summary of the method: as §1
# [19] = target: Gal(b1-3)[Fuc(a1-4)]GlcNAc(b1-2)Man(a1-3)[Gal(b1-3)[Fuc(a1-4)]GlcNAc(b1-2)Man(a1-6)]Man(b1-4)GlcNAc(b1-4)[Fuc(a1-6)]GlcNAc
# Summary of the method: as §1
# [20] = target: Gal(b1-4)GlcNAc(b1-2)[Gal(b1-4)GlcNAc(b1-4)]Man(a1-3)[Gal(b1-4)GlcNAc(b1-2)Man(a1-6)]Man(b1-4)GlcNAc(b1-4)GlcNAc
# Summary of the method: as §1
# [21] = target: Gal(b1-4)GlcNAc(b1-2)[Gal(b1-4)GlcNAc(b1-4)]Man(a1-3)[GlcNAc(b1-4)][Gal(b1-4)GlcNAc(b1-2)Man(a1-6)]Man(b1-4)GlcNAc(b1-4)GlcNAc
# Summary of the method: as §1
# [22] = target: Gal(b1-4)GlcNAc(b1-3)Gal(b1-3)GalNAc
# Summary of the method: as §1
# [23] = target: Gal(b1-4)GlcNAc(b1-3)Gal(b1-4)GlcNAc(b1-2)Man(a1-3)[Gal(b1-4)GlcNAc(b1-3)Gal(b1-4)GlcNAc(b1-2)Man(a1-6)]Man(b1-4)GlcNAc(b1-4)[Fuc(a1-6)]GlcNAc
# Summary of the method: as §1
# [24] = target: Gal(b1-4)GlcNAc(b1-3)Gal(b1-4)GlcNAc(b1-3)Gal(b1-4)GlcNAc(b1-3)Gal(b1-4)GlcNAc(b1-3)Gal(b1-4)GlcNAc(b1-2)[Gal(b1-4)GlcNAc(b1-3)Gal(b1-4)GlcNAc(b1-3)Gal(b1-4)GlcNAc(b1-3)Gal(b1-4)GlcNAc(b1-3)Gal(b1-4)GlcNAc(b1-6)]Man(a1-6)[Gal(b1-4)GlcNAc(b1-3)Gal(b1-4)GlcNAc(b1-3)Gal(b1-4)GlcNAc(b1-3)Gal(b1-4)GlcNAc(b1-3)Gal(b1-4)GlcNAc(b1-2)Man(a1-3)]Man(b1-4)GlcNAc(b1-4)[Fuc(a1-6)]GlcNAc
# Summary of the method: as §1
binder,measurement,setting,value
B1,glycan array binding signal (z-score),[1],1.63
same,glycan array binding signal (z-score),[2],0.514
same,glycan array binding signal (z-score),[3],1
same,glycan array binding signal (z-score),Fuc(a1-2)Gal(b1-4)GlcNAc,0.427
same,glycan array binding signal (z-score),[4],-0.455
same,glycan array binding signal (z-score),[5],-1.5
same,glycan array binding signal (z-score),[6],1.12
same,glycan array binding signal (z-score),Fuc(a1-2)Gal6S(b1-4)Glc,-0.521
same,glycan array binding signal (z-score),[7],0.17
same,glycan array binding signal (z-score),[8],0.093
same,glycan array binding signal (z-score),[9],2.01
same,glycan array binding signal (z-score),[10],-0.039
same,glycan array binding signal (z-score),[11],2.93
same,glycan array binding signal (z-score),[12],-0.751
same,glycan array binding signal (z-score),[13],0.092
same,glycan array binding signal (z-score),[14],-0.531
same,glycan array binding signal (z-score),[15],-0.559
same,glycan array binding signal (z-score),[16],2.08
same,glycan array binding signal (z-score),Gal(a1-3)Gal(b1-3)GlcNAc,-0.137
same,glycan array binding signal (z-score),[17],3.6
same,glycan array binding signal (z-score),Gal(b1-2)Gal,-1.18
same,glycan array binding signal (z-score),Gal(b1-3)Gal,-0.801
same,glycan array binding signal (z-score),[18],2.48
same,glycan array binding signal (z-score),Gal(b1-3)GlcNAc6S,1.23
same,glycan array binding signal (z-score),[19],2.15
same,glycan array binding signal (z-score),[20],-1.41
same,glycan array binding signal (z-score),[21],-0.683
same,glycan array binding signal (z-score),[22],0.068
same,glycan array binding signal (z-score),[23],0.671
same,glycan array binding signal (z-score),[24],2.8
